Results reported in publication PMC5540273 (PLoS ONE, 2017).

Columns and labels:
Settings in all cases: concentration: 1 μM,replicates: in singlicate; n = 1
PRKD3 = system: PRKD3
PRKG1 = system: PRKG1
PRKG2 = system: PRKG2
PRKR = system: T1, PRKR
T1 construct: gene EIF2AK2

PRKX = system: PRKX
PRP4 = system: PRP4
PYK2 = system: T2, PYK2
T2 construct: gene PTK2B

QSK = system: QSK
RAF1 = system: RAF1
RET = system: RET
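Note: KINOMEscan kinase panel screen.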

SMILES	%Inh (PRKD3)	%Inh (PRKG1)	%Inh (PRKG2)	%Inh (PRKR)	%Inh (PRKX)	%Inh (PRP4)	%Inh (PYK2)	%Inh (QSK)	%Inh (RAF1)	%Inh (RET)
O=C(Nc1n[nH]c2cc(-c3ccco3)ccc12)C1CC1 [SB-737447]	0%	0%	0%	0%	0%	13%	23%	20%	0%	0%
Cn1ccc2ncnc(Oc3ccc(NC(=O)Nc4cncc(C(F)(F)F)c4)c(Cl)c3)c21	0%	0%	0%	0%	0%	6%	2%	0%	100%	100%
Cl.c1ccc(Oc2ccc(Nc3ccnc4cc(-c5ccc(CN6CCNCC6)o5)ccc34)cc2)nc1 [GW567142]	19%	0%	0%	0%	20%	13%	0%	0%	0%	20%
COc1cccc(OC)c1C(=O)Nc1cccc(-c2nn3ccccc3c2-c2ccnc(Nc3cccc(F)c3)n2)c1 [GSK361065]	2%	11%	0%	0%	0%	0%	8%	0%	29%	90.1%
Cc1ccc(Nc2ccnc(Nc3ccc4c(c3)CS(=O)(=O)C4)n2)cc1O.Cl [GW579362]	87%	0%	0%	47%	0%	84%	83%	9%	42%	100%
CS(=O)(=O)c1cccc(CNc2nc(Nc3ccc4c(c3)[C@@H]3C[C@@H]4CNC3=O)ncc2C(F)(F)F)c1	22%	0%	0%	0%	0%	10%	66%	0%	0%	100%
C[C@@H](Oc1cc(-n2cnc3cc(-c4cnn(C)c4)ccc32)sc1C(N)=O)c1ccccc1Cl [GSK580432]	0%	17%	2%	0%	0%	81%	0%	42%	13%	90%
OCCn1cc(-c2cnc3nnn(Cc4ccc5ncccc5c4)c3n2)cn1	0%	0%	0%	0%	0%	0%	0%	0%	0%	0%
COc1cccc(C2=C(Nc3cccc(Cl)c3)C(=O)NC2=O)c1 [SB-341556]	6%	0%	11%	11%	21%	25%	16%	3%	11%	37%
Cc1cccc(-c2nc(Nc3ccncc3)c3sccc3n2)n1 [GW869641]	90.7%	7%	14%	54%	0%	0%	20%	24%	4%	31%
Cn1ccc2ncnc(Oc3ccc(NC(=O)Nc4cccc(C(F)(F)F)c4)c(Cl)c3)c21	9%	0%	7%	0%	0%	5%	6%	0%	80%	100%
Cn1ccc2ncnc(Oc3ccc(NC(=O)Nc4ccnc(C(F)(F)F)c4)c(Cl)c3)c21	0%	0%	9%	0%	1%	14%	9%	0%	16%	100%
CCNCC(Cc1ccccc1)NC(=O)c1cc(Br)c(-c2ccnc3[nH]ccc23)s1.Cl.Cl (centres unmarked) [GSK1383280]	73%	99%	99%	22%	95.6%	6%	25%	0%	2%	75%
Cn1ccc2ncnc(Oc3ccc(NC(=O)Nc4cnn(C(C)(C)C)c4)c(Cl)c3)c21	4%	9%	0%	17%	3%	0%	0%	0%	44%	100%
CC(C)c1nc(-c2cccc(NS(=O)(=O)c3ccccc3)c2)c(-c2ccnc(Nc3ccc4c(c3)CN(C)CC4)n2)s1 [GSK1649598]	100%	0%	0%	29%	5%	8%	48%	49%	87%	95.4%
Cc1nnc(-c2ccc3occ(-c4ccc(S(C)=O)cc4)c3n2)o1 (centres unmarked)	0%	0%	0%	56%	0%	16%	2%	0%	14%	0%
Cc1n[nH]c2cc(Nc3ccnc(Nc4cccc(CN5CCOCC5)c4)n3)ccc12 [GW682569]	18%	0%	3%	23%	0%	65%	0%	0%	0%	56%
